# Several values for one entry are separate records, joined by “and”; a condition that tells them apart may be missing. Equal entries are not always repeated. Activity calls are given as the source filed them.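 The calls were made as follows, unless noted: active = compounds killing one labelled cell type while sparing the other, by normalised counts and ratio limits, not self-fluorescent; inactive = the rest.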
# What was measured:
# [1] = molecular target: 6-phosphogluconate dehydrogenase, decarboxylating (Homo sapiens) (UniProt P52209); assay: 6PGD enzyme inhibitors, primary screen, biochemical, human, recombinant enzyme, NADPH absorbance (AID 1159550;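 active = at least 20% inhibition of 6-phosphogluconate dehydrogenase activity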); details: recombinant 6PGD, NADPH absorbance 341 nm; at 10 µM; stronger effect = higher value
# [2] = differential killing of epithelial or mesenchymal cells, primary screen, imaging, PC-3E GFP, TEM4-18 mCherry, co-culture (AID 1345086); details: imaging cell counts, at 1 µM; for red/green cell ratio (normalised): actives lie on both sides, counts scaled to control wells, 1 = unselective;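 as to all read-outs here: cells exposed to compound for 72 h before imaging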;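 as to red/green cell ratio (normalised): normalised mesenchymal count divided by normalised epithelial count so high means epithelial killing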
# [3] = liver-stage malaria parasite growth inhibition, primary screen, cell-based, HepG2, luciferase luminescence, HepG2 viability (AID 624349; in the data active = parasite load remaining mostly below about 12%, no sharp cut-off; inactive = mostly above about 10%;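 also: 100% = mean of DMSO negative control wells on the same plate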); details: P. berghei liver stage in HepG2, luciferase luminescence, concentration not given here; parasite load remaining: stronger effect = lower value; viability: measured here: HepG2 viability without parasites
# [4] = survival rescue of mitochondrial mutant cells in low glucose, primary screen, MELAS cybrids, Rieske KO mouse fibroblasts, CellTiter-Glo (AID 1508586;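 active = mean z-score across replicates of 1.96 or higher in either the MELAS or the Rieske mutant cell line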;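 also: z relative to plate mean and SD of compound and empty wells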)
# [5] = molecular target: NAD(+) hydrolase SARM1 (Homo sapiens) (UniProt Q6SZW1); assay: SARM1 TIR NADase inhibitors, cell lysate, NAD-Glo luminescence (AID 1508614;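 active = compound whose remaining NAD level is above about 45 nM, limit read from the data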;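 also: higher remaining NAD means stronger inhibition of SARM1 NADase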); details: SAM-TIR HEK293T lysate NADase, at 1 µM, stronger effect = higher value
# [6] = molecular target: Mitogen-activated protein kinase 7 (Homo sapiens) (UniProt Q13164); assay: ERK5 transactivation activators in reporter cells, primary screen, cell-based, HTS (AID 1508626;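 active = luciferase signal above three times the same-plate solvent-only control wells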;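 also: luciferase driven by Gal4-ERK5 fusion binding five Gal4 sites before minimal TATA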); details: HeLa Gal4-ERK5 transactivation, 18 h, at 5 µM, stronger effect = higher value
# [7] = viability rescue of complex I mutant cybrids, primary screen, cell-based, galactose medium, ATP luminescence (AID 1645843;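 active = z-score of at least 1.8 in each of two replicates, scored against plate mean and spread of sample wells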;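 also: positive z means more ATP and so rescue of galactose-driven cybrid death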); details: complex I mutant cybrid cells, 72 h, stronger effect = higher value
# [8] = sensitizers of A549 cells to miR-34 induction, primary screen, imaging, A549 dox-inducible miR-34, nuclei and caspase counts (AID 1347080;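 active = compounds whose cell count with miR-34 switched on is under 0.7 times the count with it off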); details: A549 miR-34 inducible, Hoechst nuclei count, 48 h
# [9] = measured here: epithelial PC-3E GFP cell survival
# [10] = measured here: mesenchymal TEM4-18 mCherry cell survival
# [11] = MELAS cybrid survival, CellTiter-Glo 48 h, stronger effect = higher value
# [12] = Rieske KO mouse fibroblast survival, CellTiter-Glo 72 h
# Sequence of 6-phosphogluconate dehydrogenase, decarboxylating (Homo sapiens) (P52209 whole entry, looked up): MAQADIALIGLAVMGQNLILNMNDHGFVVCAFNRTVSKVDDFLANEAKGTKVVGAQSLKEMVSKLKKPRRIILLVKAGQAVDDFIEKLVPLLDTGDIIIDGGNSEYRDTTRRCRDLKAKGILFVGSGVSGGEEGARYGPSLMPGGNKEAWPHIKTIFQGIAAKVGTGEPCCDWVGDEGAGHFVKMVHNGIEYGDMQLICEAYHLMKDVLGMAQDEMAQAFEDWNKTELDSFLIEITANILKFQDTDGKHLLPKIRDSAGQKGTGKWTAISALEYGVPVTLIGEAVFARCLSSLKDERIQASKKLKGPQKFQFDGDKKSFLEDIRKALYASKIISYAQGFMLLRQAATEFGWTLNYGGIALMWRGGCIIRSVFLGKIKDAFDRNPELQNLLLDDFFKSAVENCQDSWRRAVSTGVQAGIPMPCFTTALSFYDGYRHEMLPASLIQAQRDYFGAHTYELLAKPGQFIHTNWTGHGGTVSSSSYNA
# Sequence of Mitogen-activated protein kinase 7 (Homo sapiens) (Q13164 whole entry, looked up, the tested form may be a part): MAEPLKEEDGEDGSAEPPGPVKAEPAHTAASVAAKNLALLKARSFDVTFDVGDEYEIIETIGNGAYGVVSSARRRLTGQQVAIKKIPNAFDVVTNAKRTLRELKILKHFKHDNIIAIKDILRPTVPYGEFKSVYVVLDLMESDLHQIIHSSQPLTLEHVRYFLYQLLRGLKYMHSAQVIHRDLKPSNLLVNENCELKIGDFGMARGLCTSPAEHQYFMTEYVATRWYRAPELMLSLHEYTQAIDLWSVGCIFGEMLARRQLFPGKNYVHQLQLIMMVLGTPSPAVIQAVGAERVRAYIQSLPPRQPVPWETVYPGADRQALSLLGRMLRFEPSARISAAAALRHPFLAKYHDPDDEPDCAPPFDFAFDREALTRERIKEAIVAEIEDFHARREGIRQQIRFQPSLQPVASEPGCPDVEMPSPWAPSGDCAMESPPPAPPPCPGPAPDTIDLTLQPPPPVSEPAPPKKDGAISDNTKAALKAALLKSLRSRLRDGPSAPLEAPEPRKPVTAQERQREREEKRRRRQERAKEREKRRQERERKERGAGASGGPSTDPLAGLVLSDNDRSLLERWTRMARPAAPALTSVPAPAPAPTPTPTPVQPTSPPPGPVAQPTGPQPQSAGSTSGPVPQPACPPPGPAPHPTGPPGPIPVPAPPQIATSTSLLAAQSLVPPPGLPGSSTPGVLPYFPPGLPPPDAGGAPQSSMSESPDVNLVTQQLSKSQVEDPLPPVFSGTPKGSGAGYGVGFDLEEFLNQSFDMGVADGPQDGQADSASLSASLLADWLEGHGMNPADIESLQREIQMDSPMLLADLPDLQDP
# Sequence of NAD(+) hydrolase SARM1 (Homo sapiens) (Q6SZW1 whole entry, looked up, the tested form may be a part): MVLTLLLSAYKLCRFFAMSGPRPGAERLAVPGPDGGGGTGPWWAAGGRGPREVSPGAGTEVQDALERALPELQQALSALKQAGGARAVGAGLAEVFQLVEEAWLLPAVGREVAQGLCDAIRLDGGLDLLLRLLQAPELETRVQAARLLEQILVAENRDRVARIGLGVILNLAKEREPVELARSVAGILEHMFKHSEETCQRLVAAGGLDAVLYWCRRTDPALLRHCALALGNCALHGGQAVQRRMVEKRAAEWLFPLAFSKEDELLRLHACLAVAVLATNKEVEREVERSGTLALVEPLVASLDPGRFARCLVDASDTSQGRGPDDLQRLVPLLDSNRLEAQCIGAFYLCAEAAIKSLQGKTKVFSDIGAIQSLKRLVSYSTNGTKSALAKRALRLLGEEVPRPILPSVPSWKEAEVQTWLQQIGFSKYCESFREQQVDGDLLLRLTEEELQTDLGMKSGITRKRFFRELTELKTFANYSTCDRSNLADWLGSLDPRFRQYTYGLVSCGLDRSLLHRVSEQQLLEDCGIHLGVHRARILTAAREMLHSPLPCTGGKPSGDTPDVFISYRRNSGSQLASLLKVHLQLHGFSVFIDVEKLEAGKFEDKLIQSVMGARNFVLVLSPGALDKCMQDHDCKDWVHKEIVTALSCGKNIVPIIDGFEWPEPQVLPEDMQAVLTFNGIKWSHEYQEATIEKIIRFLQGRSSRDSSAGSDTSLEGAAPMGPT
smiles,measurement,setting,value
Cc1cc(=O)oc2cc(O)cc(O)c12,inhibition,[1],3.6% (inactive)
same,red/green cell ratio (normalised),[2],0.8 (inactive)
same,normalised cell number,[2]; [9],1.18
same,normalised cell number,[2]; [10],0.94
O=C(O)CCC(=O)OCC(NC(=O)C(Cl)Cl)C(O)c1ccc([N+](=O)[O-])cc1 (stereo not drawn),inhibition,[1],1.37% (inactive)
same,red/green cell ratio (normalised),[2],1.01 (inactive)
same,normalised cell number,[2]; [9],1.15
same,normalised cell number,[2]; [10],1.16
O=C(O[C@@H]1Cc2c(O)cc(O)cc2O[C@@H]1c1cc(O)c(O)c(O)c1-c1c([C@H]2Oc3cc(O)cc(O)c3C[C@H]2OC(=O)c2cc(O)c(O)c(O)c2)cc(O)c(O)c1O)c1cc(O)c(O)c(O)c1,inhibition,[1],-4.6% (inactive)
same,red/green cell ratio (normalised),[2],1.06 (inactive)
same,normalised cell number,[2]; [9],0.89
same,normalised cell number,[2]; [10],0.94
COc1cccc(-c2cc(=O)c3ccc(OC)cc3o2)c1,inhibition,[1],-2.44% (inactive)
same,red/green cell ratio (normalised),[2],1.01 (inactive)
same,normalised cell number,[2]; [9],1.02
same,normalised cell number,[2]; [10],1.03
NCCc1cnc[nH]1,parasite load remaining,[3],99.6% (inactive) and 68.2% (inactive)
same,viability,[3],74.2% and 99%
same,inhibition,[1],11.6% (inactive)
same,red/green cell ratio (normalised),[2],1.19 (inactive)
same,normalised cell number,[2]; [9],0.99
same,normalised cell number,[2]; [10],1.18
same,z-score,[4]; [11],1.03 (inactive) and -0.124 (inactive) and -0.135 (inactive)
same,z-score,[4]; [12],-0.434 and -0.222 and -0.159
same,remaining NAD,[5],10 nM (inactive)
same,luciferase signal,[6],68 AU (inactive)
same,z-score,[7],0.205 (inactive) and 0.305 (inactive) and 0.49 (inactive)
O=c1cc(-c2ccccc2)oc2cc(O)c(O)c(O)c12,parasite load remaining,[3],140% (inactive)
same,viability,[3],91.4%
same,inhibition,[1],4.11% (inactive)
same,red/green cell ratio (normalised),[2],0.84 (inactive)
same,normalised cell number,[2]; [9],1.08
same,normalised cell number,[2]; [10],0.91
same,fold change,"[8]; stronger effect = lower value, cell number ratio, induced over uninduced",1.03 (inactive) and 0.801 (inactive) and 0.986 (inactive)
same,fold change,[8]; measured here: relative caspase fold change +Dox/-Dox,1.01 and 1.16 and 0.831
same,cell count,"[8]; measured here: total cells with miR-34 induction, stronger effect = lower value",5800 and 6380 and 7810
same,cell count,[8]; measured here: total cells without miR-34 induction,5640 and 7960 and 7920
same,z-score,[4]; [11],-0.448 (inactive)
same,z-score,[4]; [12],-1.5
same,luciferase signal,[6],60 AU (inactive)
same,z-score,[7],-0.805 (inactive)
O=c1ccc2ccc(O)cc2o1,inhibition,[1],5.77% (inactive)
same,red/green cell ratio (normalised),[2],0.88 (inactive)
same,normalised cell number,[2]; [9],1.05
same,normalised cell number,[2]; [10],0.93
N.N.O=C([O-])C1(C(=O)[O-])CCC1.[Pt+2],inhibition,[1],-2.44% (inactive)
same,red/green cell ratio (normalised),[2],0.96 (inactive)
same,normalised cell number,[2]; [9],1.09
same,normalised cell number,[2]; [10],1.04
C=C1C2=CC(=O)O[C@@H](c3ccoc3)[C@]2(C)CCC1[C@@]1(C)C=CC(=O)C(C)(C)[C@@H]1CC(=O)OC (stereo partly drawn),inhibition,[1],1.03% (inactive)
same,red/green cell ratio (normalised),[2],1.06 (inactive)
same,normalised cell number,[2]; [9],1.13
same,normalised cell number,[2]; [10],1.2
